According to PubChem BioAssay (Tox21):
Inconclusive results are not listed. Entries that show only a call come without a potency. Activity calls are given as the source filed them. Calls follow the shape of the dose curve; as a rule, active = well fitted curve in the direction sought with a large enough effect in the repeat runs; inconclusive = weak or mixed curves; inactive = no such curve, though single readings can be large; an effect the other way counts as inactive or inconclusive.

Assay: Caspase-3/7 induction in CHO-K1 cells by small molecules, qHTS cell viability counter screen (AID 1346979); also: nearly all actives have a fitted effect of over 35% in size
Settings: CellTiter-Fluor fluorescence, 17 h; series mostly up to 92.4 µM
How it was run: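 In the same wells as the caspase read, viability of compound-treated wild-type CHO-K1 cells was assessed using CellTiter-Fluor, added after 16hr at 37C and measured by fluorescence following 1hr further incubation.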
Potency is read from the fitted curve at half-maximal effect.

SMILES | Potency
CCCCCCCC(OC)OC | inactive
Cn1cnc2ncnc(N)c21 | inactive
COC(=O)C1=C(C)NC(C)=C(C(=O)OCCCN2CCC(c3ccccc3)(c3ccccc3)CC2)C1c1cccc([N+](=O)[O-])c1 (centres undefined) | 26.6 µM (active)
Cc1oc(-c2ccccc2)nc1CCOc1ccc(C[C@H](Nc2ccccc2C(=O)c2ccccc2)C(=O)O)cc1 | 30.6 µM (active)
O=C(O)CC(=O)O | inactive
CCOC(=O)C1=C(C)NC(C)=C(C(=O)OCC)C1c1ccccc1/C=C/C(=O)OC(C)(C)C | 33.5 µM (active)
Cc1cccc(C)n1 | inactive
Oc1cc2ccccc2cc1O | inactive
C/C=C/c1ccc(OC)c(OC)c1 | inactive

Assay: Caspase-3/7 induction in CHO-K1 cells by small molecules, qHTS assay (AID 1346980); also: nearly all actives have a fitted effect of over 15% in size
Settings: CHO-K1 caspase-3/7 induction, Caspase-Glo luminescence, 17 h; series mostly up to 92.4 µM
How it was run: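 Wild-type CHO-K1 cells exposed to compounds for 17hr at 37 C, 5% CO2. Caspase-3/7 activity then measured by Caspase-Glo 3/7 luminescence after 30min at room temperature.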

SMILES | Potency
CNCC[C@H](Oc1cccc2ccccc12)c1cccs1 | inactive
CC(C)c1cccc(C(C)C)c1N1C(=O)c2ccc(O)cc2C1=O | inactive
CCCCCCCC/C=C/CCCOC(C)=O | inactive
CCOC(=O)CC(C)O (centres undefined) | inactive
CCCCCCC(C)OC(=O)COc1nc(F)c(Cl)c(N)c1Cl (centres undefined) | inactive
CCc1ccc(O)c(C(C)(C)C)c1 | inactive
CCCCCCCCCCCCCCNCCO | inactive
COc1ccc(C#N)cc1 | inactive
CCN=C1C=CC(=C(c2ccc(N(CC)CC)cc2)c2ccc(N(CC)CC)cc2)c2ccccc21 | inactive
COc1cc(C=C2CCC/C(=C\c3ccc(O)c(OC)c3)C2=O)ccc1O | inactive
COc1ccc(-n2nc(CCC(=O)N(C)O)cc2-c2ccc(Cl)cc2)cc1 | inactive
CC(C)(c1cc(Br)c(OCCO)c(Br)c1)c1cc(Br)c(OCCO)c(Br)c1 | inactive
C/C=C/C(=O)Oc1c(CCCCCC(C)C)cc([N+](=O)[O-])cc1[N+](=O)[O-] | 48.6 µM (active)
Cc1c(C)n(Cc2ccccc2)c2ccc(C(=O)OCCN(C)C)cc12 | inactive
COc1ccccc1C=O | inactive
CCCCOC(=O)C(C)CC (centres undefined) | inactive
CSc1ccc2c(c1)N(CCC1CCCCN1C)c1ccccc1S2 (centres undefined) | 19.3 µM (active)
C[C@@H]1CC[C@H]2C(C)(C)[C@H]3C[C@@]12CC[C@@]3(C)O | inactive
CCCCCCCOC(=O)c1ccc(O)cc1 | inactive
CC(C(O)c1ccccc1)N(C)CCOC(c1ccccc1)c1ccccc1 (centres undefined) | inactive
